The compounds below were run on CDK4. Settings: concentration: 1 μM, replicates: in singlicate; n = 1.
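Also: KINOMEscan kinase panel screen.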

| Compound | %Inh [%] |
| --- | --- |
| COc1cccc(C(=O)Nc2cccc(Oc3ccc4nc(NC(=O)C5CC5)cn4n3)c2)c1 | 0 |
| Cl.Cl.NCC(NC(=O)c1cc(-c2ccccc2)c(-c2ccnc3[nH]ccc23)s1)c1ccccc1 (stereo not shown) [GSK1321561] | 27 |
| CC(=O)Nc1nc2cnc(Nc3cc(NC(=O)c4cccc(C5(C#N)CC5)c4Cl)ccc3C)nc2s1 | 0 |
| COc1cccc(NC(=O)NC2CCN(c3ccnc(Nc4cc(OC)c(OC)c(OC)c4)n3)C2)c1 (stereo not shown) [GSK1379763] | 0 |
| COc1cc2c(cc1OCCN1CCNCC1)ncc1c3ccc(C#N)cc3[nH]c21 | 6 |
| CSc1cccc2c(-c3ccncn3)c(-c3ccc(F)cc3)nn12 [GW514786] | 15 |
| Cn1cc(-c2ccc3c(c2)CCN3C(=O)Cc2cccc(Cl)c2)c2c(N)ncnc21 [GSK2606590] | 34 |
| CCS(=O)(=O)c1ccc(OC)c(Nc2nccc(-c3c(-c4cccc(NC(=O)c5c(F)cccc5F)c4)nn4ncccc34)n2)c1 [GSK326180] | 0 |
| CCn1c(-c2nonc2N)nc2c(C#CC(C)(C)O)ncc(OCCCCN)c21.O=C(O)C(F)(F)F.O=C(O)C(F)(F)F [GSK507274] | 0 |
| O=C(Nc1cccc(-c2nn3ccccc3c2-c2ccnc(Nc3cccc(C(F)(F)F)c3)n2)c1)c1c(F)cccc1F [GSK292658] | 0 |
| CN(c1ccc(NC(=O)Nc2cc(C(F)(F)F)ccc2F)cc1)c1ccnc(Nc2ccc(S(N)(=O)=O)cc2)n1 [GW809893] | 0 |
| COc1cc(Nc2ncc3c(C)nc(-c4cc5ccccc5[nH]4)n3n2)cc(OC)c1OC [GW869516] | 0 |
| Cc1ccc(C)c(NC(=O)NC2CCN(c3ccnc(Nc4ccc(F)cc4)n3)C2)c1 (stereo not shown) [GSK1379720] | 35 |
| c1ccc(Oc2ccc(Nc3ccnc4cc(-c5ccc(CNCCN6CCOCC6)o5)ccc34)cc2)nc1 [GW567145] | 1 |
| COc1cc(Nc2nccc(-c3c(-c4cccc(NC(=O)c5c(F)cccc5F)c4)nn4ncccc34)n2)cc(OC)c1OC [GSK327238] | 21 |
| COc1cc(Nc2nccc(N3CCC(NC(=O)Nc4cccc(C(C)=O)c4)C3)n2)cc(OC)c1OC (stereo not shown) [GSK1379753] | 0 |
| Cl.Cl.NCC(NCc1ccc(-c2ccnc3[nH]ccc23)s1)c1ccccc1 (stereo not shown) [GSK1321565] | 50 |
| Oc1cc(Nc2ccnc3cc(I)ccc23)ccc1F [GW552771] | 0 |
| Cc1ccc(C(=O)Nc2ccc(Nc3ccnc4cc(-c5nccs5)ccc34)cc2O)cc1.Cl [GW494702] | 43 |

| Compound | %Inh [%] |
| --- | --- |
| C[C@@H]1CC[C@@H](C(=O)Nc2ccccc2)CN1c1cc(-c2ccc3c(N)n[nH]c3c2)nc(N)n1 [GSK2286062] | 16 |
| Nc1ncc(-c2cccnc2)c2scc(-c3ccc4c(c3)CCN4C(=O)Cc3ccccc3)c12 [GSK683281] | 14 |
| Cl.c1ccc(-c2ccc3c(Nc4ccc5[nH]ccc5c4)ccnc3c2)nc1 [GW440138] | 35 |
| CCn1c(-c2nonc2N)nc2c(C#CC(C)(C)O)nc(OC[C@H](N)c3ccccc3)cc21 [GSK943949] | 0 |
| Cn1cc(-c2ccc3c(c2)CCN3C(=O)Cc2cccc(F)c2)c2c(N)ncnc21 [GSK2603358] | 17 |
| O=C(Nc1cccc(-c2nn3ncccc3c2-c2ccnc(Nc3ccccc3)n2)c1)c1c(F)cccc1F [GSK198271] | 0 |
| COc1cc(Nc2nccc(-c3c(-c4cccc(NC(=O)c5c(F)cccc5F)c4)nn4ccccc34)n2)cc(OC)c1OC [GSK323521] | 7 |
| FC(F)(F)c1ccc(/C=C/c2cncnc2Nc2ccc3[nH]c(Cc4ccccc4)nc3c2)cc1 [GW709199] | 6 |
| CC(C)(C)c1ccc2nccc(Nc3cccc(O)c3)c2c1 [GW856795] | 32 |
| CCc1ccc(-c2ccc3c(c2)-c2c(cnn2C)S(=O)(=O)N3C)cc1 | 0 |
| COc1cccc(C2=C(Nc3ccc(Cl)c(C(=O)O)c3)C(=O)NC2=O)c1 [SB-390769] | 0 |
| NCCCC(NC(=O)c1cc(Br)c(-c2ccnc3[nH]ccc23)s1)c1ccccc1.O=C(O)C(F)(F)F.O=C(O)C(F)(F)F (stereo not shown) [GSK1287544] | 5 |
| COC(=O)Nc1nc2ccc(Oc3ccc(NC(=O)Nc4cc(C(F)(F)F)ccc4F)cc3)cc2n1C.Cl [GW692089] | 26 |
| CC(C)c1nc(-c2cccc(NS(=O)(=O)c3c(F)cccc3F)c2F)c(-c2ccnc(Nc3ccc(N4CCOCC4)nc3)n2)s1 [GSK2008607] | 96.3 |
| COCCOCCOc1cc2ncc3c4ccc(C#N)cc4[nH]c3c2cc1OC | 0 |
| Fc1ccc(-c2ncn(C3CCNCC3)c2-c2ccnc(Oc3ccc(-c4ccccc4)cc3)n2)cc1 [SB-245391] | 15 |
| c1ccc(-c2cnc3nccnn23)cc1 [AH20685] | 0 |
| COc1cccc(-c2ccc3c(NC(=O)C4CC4)n[nH]c3n2)c1 [SB-710903] | 52 |
